Data: PubChem BioAssay (Tox21)
Records with an inconclusive call do not appear. Entries that show only a call come without a potency. Activity calls are given as the source filed them. Calls follow the shape of the dose curve; as a rule, active = well fitted inhibition curve with a large enough effect in the repeat runs; inconclusive = weak or mixed curves, or effect the other way; inactive = no such curve, though single readings can be large or run the other way.
Potency is read from the fitted curve at half-maximal effect.

Each molecule was assayed against Nuclear receptor subfamily 1 group I member 3 (Homo sapiens) (UniProt Q14994) (assay: qHTS assay to identify small molecule antagonists of the constitutive androstane receptor (CAR) signaling pathway (AID 1224838;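 also: HepG2 cells stably expressing hCAR with CYP2B6 luciferase reporter stimulated by CITCO; nearly all actives have a fitted effect of over 40% in size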)). Details: HepG2-CYP2B6-hCAR luciferase, CITCO-stimulated, 24 h; series mostly up to 92.4 µM.
Nuclear receptor subfamily 1 group I member 3 (Homo sapiens), sequence (Q14994 whole entry, looked up): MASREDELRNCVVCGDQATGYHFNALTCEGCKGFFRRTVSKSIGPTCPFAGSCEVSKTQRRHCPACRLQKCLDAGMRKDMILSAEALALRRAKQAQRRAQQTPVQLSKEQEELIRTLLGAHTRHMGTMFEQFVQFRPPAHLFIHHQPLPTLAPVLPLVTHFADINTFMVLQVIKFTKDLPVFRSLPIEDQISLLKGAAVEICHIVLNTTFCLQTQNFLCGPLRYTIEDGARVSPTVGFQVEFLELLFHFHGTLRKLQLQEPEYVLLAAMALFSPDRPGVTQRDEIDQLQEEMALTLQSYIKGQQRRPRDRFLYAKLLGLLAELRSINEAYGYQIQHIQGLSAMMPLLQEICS
Excerpt: U.S. Tox21 Program National Center for Advancing Translational Sciences [NCATS] NIH Chemical Genomics Center [NCGC] U.S. Environmental Protection Agency [EPA] National Institutes of Environmental Health Sciences [NIEHS] National Toxicology Program [NTP] U.S. Food and Drug Administration [FDA] Tox21 Assay Overview: The constitutive androstane receptor (CAR) is a nuclear receptor which regulates multiple drug metabolizing enzymes (DMEs) and transporters. Activating CAR will generally increase the transcription and subsequent translation of CYP2B6 and CYP3A4. These two DMEs represent about 50% of the drug metabolizing potential in the body. When CAR is deactivated, the metabolizing potential in the body will decrease, subsequently increasing the toxicity in the body or lowering the therapeutic potential of a pro-drug. Recently, there have also been studies performed indicating CARs role in energy metabolism and cancer therapy. Therefore, inhibiting CARs activity could have a potential effect on diabetes and cancer. Identifying environmental toxins and compounds which modulate CAR, through the use of the Tox21 10K compound collection, will be an important step in determining the toxicity and potential therapeutic effects these factors will have on the human body.
Tox21 Assay Protocol Summary: A double-stable (hCAR and CYP2B6-2.2kb) transfected cell line, derived from human hepatoma (HepG2) cells, was utilized for the duration of the quantitative high-throughput screens. The HepG2-CYP2B6-hCAR cells suspended in DMEM culture medium supplemented with 10% FBS, 5 ug/mL blasticidin, 0.5 mg/mL geneticin, 100 U/mL penicillin and 100 ug/mL streptomycin were dispensed at 2500 cells/4 uL/well in 1536-well white solid bottom plates using a Multidrop Combi. After the assay plates were incubated at 37 C/5% CO2 for 4 hrs, 23 nL of compounds at 15 concentrations (from 5-48 columns) or positive control (from 1 to 4 columns) were transferred to the assay plates using a Pintool station. One uL of CITCO, was added using a Flying Reagent Dispenser to generate a final concentration of 50 nM CITCO inside each well. After a 24 hr incubation period at 37 C/5% CO2, four uL of ONE-Glo reagent was added into the assay plates using a Flying Reagent Dispenser. After a 30 min incubation period at room temperature, the luminescence intensity in the assay plates was measured using a ViewLux plate reader.
`CC(=O)Nc1ccc(C)cc1C` was tested, and the Potency was “inactive”.
In the case of `CCCCCCC(C)(C)C(=O)O`, the Potency is reported as “inactive”.
With `Cc1ccc(C(C)(C)O)cc1` the Potency was “inactive”.
With `N#[N+]c1ccc2c(S(=O)(=O)[O-])cccc2c1O` the Potency was “inactive”.
In the case of `Cc1ccc2c(Br)cc(Br)c(O)c2n1`, the Potency is reported as “inactive”.
With `Clc1ccc(Nc2nnc(Cc3ccncc3)c3ccccc23)cc1` the Potency was “inactive”.
With `COc1ccc(OC(=O)N(CC(=O)O)Cc2ccc(OCCc3nc(-c4ccccc4)oc3C)cc2)cc1` the Potency was “inactive”.
`C=CC(=O)OCC1CC2CC1C1CCC(COC(=O)C=C)C21` (stereo not given) was tested, and the Potency was “inactive”.
For `CCC=CC#N`, the Potency was “inactive”.
With `C[C@H]1C[C@H](O)c2ccsc2S1(=O)=O` the Potency was “inactive”.
With `CN1C(=O)c2ccccc2C1=O` the Potency was “inactive”.
For `COC(=O)c1nc(Cl)c(Cl)nc1N`, the Potency was 2.98 µM (active).
For `O=C(Nc1cccc2c(=O)cc(-c3nn[nH]n3)oc12)c1ccc(OCCCCc2ccccc2)cc1`, the Potency was “inactive”.
In the case of `O=c1cc(-c2ccccc2)oc2cc(O)cc(O)c12`, the Potency is reported as “inactive”.
In the case of `C1COC1`, the Potency is reported as “inactive”.
With `CCCCCCCCC(CCCCCC)C(=O)O` (stereo not given) the Potency was “inactive”.
`CC(C)=CCC/C(C)=C/CC/C(C)=C/C(=O)OCC(=O)[C@@]1(O)CC[C@H]2[C@@H]3CCC4=CC(=O)C=C[C@]4(C)[C@H]3[C@@H](O)C[C@@]21C` was tested, and the Potency was “inactive”.
In the case of `CCOc1cccc(-n2cc(C(=O)N3CCN(c4cc(C(=O)O)c5ccccc5c4)CC3)nc2-c2ccc(C)cc2)c1`, the Potency is reported as “inactive”.
In the case of `O=C1Cc2cc(Cl)ccc2N1`, the Potency is reported as “inactive”.
In the case of `CCOC(C)=O`, the Potency is reported as “inactive”.
`CC(CCC(=O)O)C(=O)O` (stereo not given) was tested, and the Potency was “inactive”.
`CCCCCCCCOc1ccc(C(=O)O)cc1` was tested, and the Potency was “inactive”.
In the case of `C(=C\c1ccccc1)/c1ccccc1`, the Potency is reported as “inactive”.
With `C=CCc1ccccc1OCC(O)CNC(C)C` (stereo not given) the Potency was “inactive”.
For `CCC(C)COC(=O)CC(C)C` (stereo not given), the Potency was “inactive”.
For `COC(=O)C1=C(C)NC(C)=C(C(=O)O[C@@H]2CCCN(Cc3ccccc3)C2)[C@@H]1c1cccc([N+](=O)[O-])c1`, the Potency was “inactive”.
`CC1CC(C)C(=O)C1=O` (stereo not given) was tested, and the Potency was “inactive”.
In the case of `COc1ccccc1NC(=O)c1cc2ccccc2cc1O`, the Potency is reported as “inactive”.
With `NCCNCCO` the Potency was “inactive”.
With `CCCCCC[C@@H](O)C/C=C\CCCCCCCC(=O)O` the Potency was “inactive”.
In the case of `C=COCC(C)C`, the Potency is reported as “inactive”.
With `Cc1cccc(N(C)C(=S)Oc2ccc3c(c2)CCC3)c1` the Potency was “inactive”.
With `CC(=O)OCC(=O)NCCCOc1cccc(CN2CCCCC2)c1` the Potency was “inactive”.
`CCCCOc1ccc(OCCCN2CCOCC2)cc1` was tested, and the Potency was “inactive”.
In the case of `CN1C[C@H](C(=O)N[C@]2(C)O[C@@]3(O)[C@@H]4CCCN4C(=O)[C@H](Cc4ccccc4)N3C2=O)C[C@@H]2c3cccc4[nH]cc(c34)C[C@H]21`, the Potency is reported as “inactive”.
`CCCCC(CC)COP(=O)(O)O` (stereo not given) was tested, and the Potency was “inactive”.
For `O=[N+]([O-])c1ccc(O/N=C/c2cc(Br)c(O)c(Br)c2)c([N+](=O)[O-])c1`, the Potency was “inactive”.
With `O=C(O)C[C@H](NC(=O)OCc1ccccc1)C(=O)O` the Potency was “inactive”.
For `c1ccc2sc(SN(C3CCCCC3)C3CCCCC3)nc2c1`, the Potency was “inactive”.
For `Cc1ccco1`, the Potency was “inactive”.
